A selection: hits, their analogues and other compounds. The true share with any hit is near 3.8%.
KCNH2 WT inh – qHTS for Inhibitors of KCHN2 3.1: Wildtype qHTS | 0.37% of 340,000 active | activity change, % at 1.84 µM | Voltage-gated inwardly rectifying potassium channel KCNH2 (Homo sapiens), Q12809 | U2OS, BacMam KCNH2, thallium flux FluxOr; hits give low values;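 active = maximum activity change below -70%; inconclusive = maximum activity change between -70% and -50%; inactive = maximum activity change above -50%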; note: % is set by controls: 0 for no effect and ±100 for the full control effect
Target sequence (Q12809 whole entry, looked up): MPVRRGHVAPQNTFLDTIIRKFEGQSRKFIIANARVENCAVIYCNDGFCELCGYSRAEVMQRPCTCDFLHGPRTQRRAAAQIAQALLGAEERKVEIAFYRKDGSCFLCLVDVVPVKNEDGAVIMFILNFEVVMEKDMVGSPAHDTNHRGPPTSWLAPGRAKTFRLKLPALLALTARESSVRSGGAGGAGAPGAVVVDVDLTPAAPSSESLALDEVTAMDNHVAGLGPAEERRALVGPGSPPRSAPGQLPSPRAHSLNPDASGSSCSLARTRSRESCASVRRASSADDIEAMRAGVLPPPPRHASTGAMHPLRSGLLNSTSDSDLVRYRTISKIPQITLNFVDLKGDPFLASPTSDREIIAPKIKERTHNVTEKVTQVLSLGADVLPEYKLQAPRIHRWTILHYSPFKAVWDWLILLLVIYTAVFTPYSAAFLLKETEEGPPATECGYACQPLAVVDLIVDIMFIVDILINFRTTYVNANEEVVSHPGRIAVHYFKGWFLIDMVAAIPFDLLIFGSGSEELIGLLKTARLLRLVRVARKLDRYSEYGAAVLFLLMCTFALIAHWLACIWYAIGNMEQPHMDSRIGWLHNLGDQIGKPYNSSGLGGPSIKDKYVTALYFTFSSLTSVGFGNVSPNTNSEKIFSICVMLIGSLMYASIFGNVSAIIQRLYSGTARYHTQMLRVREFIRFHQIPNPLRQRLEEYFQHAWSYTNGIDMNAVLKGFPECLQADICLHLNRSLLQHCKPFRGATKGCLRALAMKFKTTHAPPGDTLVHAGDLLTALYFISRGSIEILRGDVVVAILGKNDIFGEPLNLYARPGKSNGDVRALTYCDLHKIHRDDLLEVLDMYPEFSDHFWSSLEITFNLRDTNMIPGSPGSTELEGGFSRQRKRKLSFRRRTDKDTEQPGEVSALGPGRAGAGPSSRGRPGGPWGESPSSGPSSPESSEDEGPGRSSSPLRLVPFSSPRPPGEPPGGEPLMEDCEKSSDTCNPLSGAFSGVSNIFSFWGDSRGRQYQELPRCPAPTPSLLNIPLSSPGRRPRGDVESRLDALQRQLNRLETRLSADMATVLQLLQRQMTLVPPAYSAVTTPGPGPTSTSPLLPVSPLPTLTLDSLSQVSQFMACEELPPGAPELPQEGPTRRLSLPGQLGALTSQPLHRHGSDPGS
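U2OS cells were transduced with wild-type KCNH2 virus (2.03 x 10^8 / mL) for 4 h at room temperature, then cultured overnight at 37 C. Thallium flux was read with FluxOr dye. Rate constants were normalized to DMSO controls.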
VDR inhibitor – Inhibitors of the vitamin D receptor (VDR): qHTS; Vitamin D3 receptor (Homo sapiens), P11473; VDR-SRC2-3 peptide fluorescence polarization, 2 h; Potency, µM, for the others: max response, negative = inhibition, actives largely listed as inhibitors; 0.93% of 400,000 active; AID 504847, 2011; note: potency is the fitted concentration of half-maximal effect; % is set by controls: 0 for no effect and ±100 for the full control effect
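Fluorescence polarization assay of small-molecule disruption of VDR binding to coregulator peptide SRC2-3. Compounds and controls pin-transferred, then read after 2 h incubation at ambient room temperature.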
CBFb-RUNX1 inh – qHTS Assay for Compounds Blocking the Interaction Between CBF-beta and RUNX1 for the Treatment of Acute Myeloid Leukemia. Runt-related transcription factor 1 (Homo sapiens) + Core-binding factor subunit beta …. AlphaScreen CBFb-His/RUNX1-biotin binding, biochemical. Potency, µM (doses to about 59.8 µM), for the others: top-dose activity, negative = inhibition, usual class: inhibitors. 230,000 tested, under 10 active; note: % of control where 0% means no effect
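His-tagged CBF-beta and biotinylated RUNX1 (30 nM each) were premixed 20 min at room temperature, exposed to compound for 15 min, then given nickel-chelate and streptavidin AlphaScreen beads (50 ng each). After 90 min, AlphaScreen signal was read.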
MBNL1 CUG block – qHTS Assay for Inhibitors of MBNL1-poly(CUG) RNA binding | Muscleblind-like protein 1 (Homo sapiens), Q9NR56 | TR-FRET MBNL1-His/biotin-(CUG)12 binding, 665/545 ratio | Potency, µM (doses to about 57.5 µM), without a hit: at the top dose activity change, negative = inhibition, hits mostly inhibitors | 0.036% of 280,000 active; active = well fitted inhibition curve with a large enough effect in the signal ratio, with a control signal flat, not every such curve was filed as active; inconclusive = small, poorly fitted or top-dose-only effect, or effect the other way, or a change in a side signal; inactive = no such curve, though single readings can be large or run the other way; the % refers to the signal ratio; note: potency is the fitted concentration of half-maximal effect; % is set by controls: 0 for no effect and ±100 for the full control effect
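Compounds (final 92 nM to 58 uM) are added to His-tagged MBNL1 and biotin-(CUG)12, then terbium anti-His antibody and streptavidin-XL665 (5 nM final). After 60 min at room temperature, the 665/545 nm ratio is read.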
PLK1 PBD block – qHTS for Inhibitors of PLK1-PDB (polo-like kinase 1 - polo-box domain): Primary Screen. Plk1 PBD binding of FITC phosphopeptide, fluorescence polarization. 2.8% of 360,000 active. Potency, µM, for the others: max response, negative = inhibition, actives largely listed as inhibitors. Serine/threonine-protein kinase PLK1 (Homo sapiens), P53350; note: potency is the fitted concentration of half-maximal effect; series mostly up to about 57 µM; % is set by controls: 0 for no effect and ±100 for the full control effect; nearly all actives have a fitted effect of over 65% in size
KCNH2 3.1 block – qHTS for Inhibitors of KCHN2 3.1: Mutant qHTS | activity change, % (tested at about 1.8 µM) | 0.95% of 340,000 active | Potassium voltage-gated channel subfamily H member 2, brain isoform KCNH2 3.1 (human) | U2OS KCNH2 3.1, thallium flux FluxOr; hits give low values;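 active = maximum activity change below -70%; inconclusive = maximum activity change from -70% to -50%; inactive = maximum activity change above -50%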;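 note: thallium influx rate constant from kinetic fluorescence after stimulation buffer; % is set by controls: 0 for no effect and ±100 for the full control effect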
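Measured as rate of thallium-driven FluxOr signal in transduced U2OS cells carrying the 3.1 channel, read kinetically for 2 min upon stimulation; values are rate constants scaled to DMSO control wells.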
* hit, by the source's call; ? = inconclusive; nt = not tested or not shown; [ ] = dose if it differs, or a comment. Unless noted, calls come from the whole dose curve; as a rule, active = well fitted curve in the direction sought with a large enough effect; inconclusive = small, poorly fitted or top-dose-only effect, or another doubt; inactive = no such curve, though single readings can be large; an effect the other way counts as inactive or inconclusive.

SMILES	KCNH2 WT inh	VDR inhibitor	CBFb-RUNX1 inh	MBNL1 CUG block	PLK1 PBD block	KCNH2 3.1 block
Cc1ccc(NC(=S)NNC(=S)NCc2ccccc2)cc1	-7	50µM*	-4%	3%	30µM*	-8
COC(=O)COc1cccc(NC(=O)c2ccc(Cl)cc2)c1	20	?	5%	-3%	30µM*	12
Cc1nc(Nc2ccc(Cl)cc2)c2oc3ccccc3c2n1	-6	?	nt	82%	27µM*	-7
O=C(/C=C/c1ccccc1)Nc1ccc(N2CCCCC2)cc1	19	1%	-3%	7%	-3%	-81*
Cc1cc(C)c(C(=O)c2cccs2)c(C)c1	4	-4%	nt	nt	0%	-1
CCSc1ncc(Cl)c(C(=O)N(Cc2ccccc2)Cc2ccco2)n1	nt	6%	nt	nt	nt	nt
NS(=O)(=O)c1ccc(CCNC(=O)C2CCCN(S(=O)(=O)c3cccnc3)C2)cc1 (stereo unspecified)	-8	-11%	-1%	13%	-3%	2
N#C/C(=C\c1ccc(OCc2ccccc2)cc1)C(N)=O	4	?	5%	?	9.5µM*	14
CCC(=O)N1CCN(c2ccc(NC(=O)c3cc4ccccc4o3)cc2)CC1	2	18%	?	2%	3%	2
CC(=O)Nc1ccc(Nc2c3c4c(cccc4n(C)c2=O)C(=O)c2ccccc2-3)cc1	-15	11%	-28%	?	6.7µM*	-13
CCC(C)(C)C(=O)Nc1cc([N+](=O)[O-])ccc1Cl	-3	-10%	1%	nt	0%	12
Nc1nc(=S)c2ncn(C3OC(CO)C(O)C3O)c2[nH]1 (stereo unspecified)	-19	71µM*	?	1%	11µM*	-3
N#Cc1c(N2CCN(c3ccc([N+](=O)[O-])cc3)CC2)[n+](=O)c2ccc(Cl)cc2n1[O-]	?	1%	nt	nt	-16%	-97*
COC(=O)CSc1nc(-c2ccc(C)cc2)c2c(c1C#N)CCCC2	2	23%	8%	90%	-9%	-73*
Cn1c(SCC(=O)c2ccccc2)nnc1-c1cccc(N)c1	1	-6%	-4%	6%	24µM*	1
CCOC(=O)C1(CCOc2ccccc2)CCN(Cc2cccc(OC)c2O)CC1	-102*	15%	nt	-13%	-17%	-113*
Cc1ccccc1CNC(=O)c1cc2cc(S(=O)(=O)N3CCCCC3)ccc2n1C	nt	4%	nt	nt	nt	nt
CC1CC(C)CN(Cc2nc(N)nc(Nc3ccc4ccccc4c3)n2)C1 (stereo unspecified)	-5	15%	-8%	9%	-19%	-113*
CC1(C)CC(N2CCN(c3ccccc3)CC2)=CC(=[N+]2CCCC2)C1	-11	0%	-5%	-2%	3%	-24
O=C(NCCCN1CCN(c2ccc(F)cc2)CC1)NC12CC3CC(CC(C3)C1)C2	?	6%	nt	-2%	-6%	-83*
CCn1c2ccccc2c2cc(NC(=O)CNCc3ccccc3OC)ccc21	-13	13%	nt	-2%	-8%	-1
CCOc1ccc(NC(=O)CSc2oc(-c3ccco3)nc2S(=O)(=O)c2ccc(Cl)cc2)cc1	nt	-3%	nt	nt	nt	nt
CCOC(=O)c1scc(-c2ccccc2)c1S(=O)(=O)N1CCN(c2ccccc2OC)CC1	nt	10%	nt	nt	nt	nt
O=S(=O)(Nc1cccc2cccnc12)c1ccccc1O	nt	nt	-7%	nt	nt	nt
Fc1cc(Br)ccc1Nc1c2c(nc3nc(-c4cccs4)nn13)CCCC2	nt	18%	nt	nt	nt	nt
SMILES	KCNH2 WT inh	VDR inhibitor	CBFb-RUNX1 inh	MBNL1 CUG block	PLK1 PBD block	KCNH2 3.1 block
C=CCN1C(=O)c2ccc(C(=O)N(CC(C)C)c3c(N)n(CCCC)c(=O)[nH]c3=O)cc2C1=O	0	5%	nt	nt	5%	-147*
O=C(O)c1ccc2c(=O)n3c(nc2c1)/C(=C/c1ccc(Cl)cc1Cl)CC3	7	19%	nt	?	27µM*	28
CCC(C)NC(=O)Cn1c(=O)ccc2cc(S(=O)(=O)N3CCCC3)ccc21 (stereo unspecified)	nt	-1%	nt	nt	nt	nt
CCCCn1c(/C=C/c2ccco2)nc2ccccc21	-1	-18%	-3%	12%	-2%	0
CC(C)(C)OC(=O)N[C@@H](CC(=O)OCc1ccccc1)C(=O)O	-2	-5%	7%	-3%	27µM*	-7
Cc1cccc(C)c1NC(=O)Cn1nnc(S(=O)(=O)c2ccccc2)c1N	nt	-9%	nt	nt	nt	nt
O=C(O)CN1C(=O)/C(=C\c2cn(-c3ccccc3)nc2-c2ccccc2)SC1=S	-2	?	nt	3%	21µM*	0
CCc1ccc(CNC(=O)c2ccc(Cn3c(=O)c4cccn4c4cccnc43)cc2)cc1	nt	8%	nt	nt	nt	nt
COC(=O)c1ccc(CSc2nnc(CS(=O)Cc3ccc(Br)cc3)n2-c2ccccc2)cc1 (stereo unspecified)	-2	4%	-6%	4%	4%	-9
CCOc1ccc(CCNC(=O)CSCc2nc(-c3cccc(C)c3)oc2C)cc1OCC	nt	-24%	nt	nt	nt	nt
O=S(=O)(Nc1nnc(C2CC2)s1)c1ccccc1	0	4%	nt	2%	?	7
CCOC(=O)c1sc(=S)n(-c2ccccc2)c1N	1	-7%	15%	19%	-17%	-3
COc1ccc(-c2cc(C)no2)cc1S(=O)(=O)N1CC(C)Oc2ccccc21 (stereo unspecified)	nt	11%	nt	nt	nt	nt
Cc1cc(/C=C(\C#N)C(=O)NCc2cccs2)c(C)n1-c1ccccc1F	-9	-18%	-4%	3%	27µM*	-30
O=C(O)Cn1cc(C(=S)N2CCCCC2)c2ccccc21	-28	-24%	9%	-2%	15µM*	8
Cc1cc(NC(=O)c2cc([N+](=O)[O-])ccc2Cl)no1	-1	-9%	2%	?	-11%	17
O=C1OC(O)C(C(Cl)Cl)=C1Cl (stereo unspecified)	nt	nt	10%[21.7 µM]	nt	nt	nt
COC(=O)c1sc(N2C(=O)C(O)=C(C(=O)c3ccc(C)o3)C2c2cccs2)nc1C (stereo unspecified)	-4	-15%	nt	50%	27µM*	-11
O=C(O)Cn1cc(/C=C2/SC(=O)N(CC(=O)N3CCCCCC3)C2=O)c2ccccc21	-3	?	?	12%	27µM*	-3
COc1ccc(-c2coc3c(CN4CCOCC4)c(O)ccc3c2=O)cc1	7	-4%	-2%	-3%	-4%	7
Cc1onc(-c2ccccc2Cl)c1C(=O)Nc1sc2c(c1C#N)CCC2	-8	-11%	5%	7%	27µM*	-15
O=C(c1ccc(Br)cc1)C(CN1CCOCC1)c1ccccc1 (stereo unspecified)	-9	40µM*	nt	-9%	?	-11
